Common to all, as to assay: NCI-60 one-dose screen, 48 h (100 = growth as untreated, 0 = no growth, -100 = all killed)
Common to all, as to settings: 10 µM unless noted

Assay [1] has as its system HCT-15 colon.
Assay [2] relates to HT29 colon.
Assay [3] deals with SNB-75 CNS.
Assay [4] has as its system SNB-19 CNS.
In assay [5] the test system is U251 CNS.
The test system of assay [6] is PC-3 prostate.
The test system of assay [7] is SK-MEL-5 melanoma.
For assay [8], the system named is UACC-62 melanoma.
Assay [9] concerns LOX IMVI melanoma.
Assay [10] deals with SK-MEL-28 melanoma.
In assay [11] the test system is SK-MEL-2 melanoma.
Assay [12] deals with EKVX NSCLC.
Assay [13] has as its system SN12C renal.
Assay [14] relates to UO-31 renal.
The subject of assay [15] is TK-10 renal.
The test system of assay [16] is ACHN renal.
In assay [17] the test system is CAKI-1 renal.
The test system of assay [18] is A498 renal.
In assay [19] the test system is CCRF-CEM leukemia.
Assay [20] deals with MOLT-4 leukemia.

About 83,000 compounds went through this panel and 20% of them were active in at least one assay; those are over-represented in the sample as a whole.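 The test compound was applied at a single concentration to cells in 96-well plates for 48 hours, and percent growth was recorded.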 Unmarked numbers belong to inactive results. Active and inactive are the calls of the source. The calls were made as follows: active = growth percent below 10; inactive = the rest.

As to `Cc1[nH]n(-c2ccccc2)c2nc3nncc3c(-c3ccc(Cl)cc3)c12`, the growth in assay [1] is 94.1%; in assay [2], 79.7%; in assay [3], 104%; in [4] it was 100%; in assay [5] it was 99.2%; in [6] it was 73.1%. The growth was 104% in [7]; 91.5% in assay [8]; 89% in [9]; 104% in [10]; 123% in [11]; 97% in assay [12]. Moreover, the growth in assay [13] was 93.1%; in assay [14], 96.6%; in [15], 112%; in assay [16] it was 104%; in [17], 90.3%; in [18], 102%. Besides, the results for the growth in [19] and in [20] were 89.7% and 101%, respectively.

Take `CN1CCOCCOCCOc2ccccc2NC(=O)c2nc(cnc2N)-c2ccc(cc2)S1(=O)=O`: the growth in assay [1] was 1.6% (active); in assay [2], 9.23% (active); in assay [3] it was 52.1%; in assay [4], 82.5%; in assay [5], 54.6%; in assay [6], 53.5%. Moreover, the growth in assay [7] was 60.5%; in assay [8], 54.3%; in assay [9], 30.1%; in assay [10], 58.6%; in assay [11], 49.8%; in [12] it was 80.4%. The growth in [13] is 64.7%; in assay [14], 42.1%; in assay [15], 43.7%; in [16] it was 8.87% (active); in assay [17], 53.7%; in [18] it was 29.3%. The growth in [19] is 2.07% (active); in assay [20], 0.82% (active).

Take `O=C(O)c1ccccc1Nc1cccc(S(F)(F)(F)(F)F)c1`: the growth in assay [1] was 94.7%; in assay [2] it was 84.2%; in assay [3] it was 91.3%; in assay [4], 98.7%; in assay [5], 85.7%; in assay [6] it was 95.9%. For the same compound, the growth in assay [7] was 95.6%; in assay [8], 93.7%; in assay [9] it was 92.4%; in assay [10], 108%; in assay [11], 83.6%; in assay [12], 99.3%. Also, the growth is 96.4% in assay [13]; 85.6% in assay [14]; 87.8% in [15]; 98.4% in [16]; 94.6% in [17]; 95.1% in assay [18]. Besides, the figures for the growth in [19] and in assay [20] were 98.4% and 88.1%, respectively.

With `CC[n+]1ccc2c(c1)C(=O)c1nccc3c1c-2nc1ccccc13`, the growth in assay [1] is 48.5%; in assay [2], 10%; in assay [3], -75.2% (active); in assay [4] it was -70.5% (active); in [5], -60% (active); in assay [6], 3.26% (active). Besides, the growth is -28.3% (active) in [7]; -57.7% (active) in assay [8]; -3.96% (active) in assay [9]; 1.07% (active) in assay [10]; -34% (active) in [11]; 11.2% in assay [12]. Moreover, the growth in [13] is -75% (active); in assay [14], 15.1%; in [15] it was 18.7%; in [16], 6.37% (active); in assay [17] it was 24.7%; in assay [18], -9.88% (active). Further, the growth in [19] is 0.574% (active); in assay [20] it was -30% (active).

Turning to `COc1cc(OC)c(/C=C/S(=O)(=O)Cc2cnc(OC)c(N)c2)c(OC)c1`, the growth in [1] was 9.83% (active); in assay [2], 0.841% (active); in assay [3], 42.1%; in assay [4], 31.3%; in [5], 10.5%; in assay [6], 27.8%. For the same compound, the growth in assay [7] was -24.8% (active); in [8], 40.1%; in [9], 8.96% (active); in assay [10] it was 56.2%; in assay [11] it was 24.2%; in assay [12] it was 37.9%. In addition, the growth was 23.7% in assay [13]; 25.5% in assay [14]; 27.9% in [15]; 25.7% in assay [16]; 34% in [17]; -1.94% (active) in assay [18]. Further, the growth is 15.8% in assay [19] and 1.79% (active) in [20].

With `O=C(CN1CCN(c2cc3c(cc2F)c(=O)c(C(=O)O)cn3C2CC2)CC1)Nc1nc(-c2ccc(Cl)cc2)cs1`, the growth in assay [1] is 15.7%; in assay [2], 10.4%; in [3], 32.6%; in [4], 22.5%; in assay [5], 8.26% (active); in assay [6], 17.7%. Further, the growth in [7] was 10.4%; in assay [8], 20.1%; in assay [9], -42.4% (active); in [10] it was 42.6%; in assay [11] it was 21.9%; in assay [12], 35.4%. For the same compound, the growth was 15.8% in assay [13]; 20.2% in [14]; 26.7% in [15]; 25.1% in [16]; 30.4% in assay [17]; 4.43% (active) in assay [18]. Further, the figures for the growth in [19] and in assay [20] were 23.8% and 30.5%, respectively.

Take `O=C1c2cccnc2C(=O)c2c1c(C(=O)OCCN1CCOCC1)c1ccccn21`: the growth in [1] was -65.6% (active); in assay [2], -35.4% (active); in assay [3], -13.9% (active); in assay [4], 3.55% (active); in [5], -47.5% (active); in assay [6], 15.3%. Further, the growth in assay [7] is -90.5% (active); in assay [8], -52.7% (active); in assay [9], -46% (active); in assay [10] it was -3.26% (active); in assay [11], 7.23% (active); in assay [12] it was 13.1%. For the same compound, the growth in assay [13] is -30.4% (active); in [14], -26.7% (active); in assay [15], -6.05% (active); in assay [16], 7.94% (active); in assay [17], 14.4%; in assay [18], -30.4% (active). For the same compound, the values for the growth in [19] and in [20] were 8.9% (active) and -16.2% (active), respectively.

In the case of `CCN(CC)C12CCCCC1(C)C(C#N)(C#N)C(C#N)=C(N)O2` (centres undefined), the growth in assay [1] was 106%; in assay [2], 101%; in assay [3], 92.1%; in [4], 106%; in [5] it was 103%; in assay [6] it was 115%. The growth in assay [7] is 116%; in assay [8], 90.8%; in [9], 98.9%; in [10], 99.3%; in assay [11] it was 112%; in assay [12], 89.3%. The growth in assay [13] was 97.5%; in [14], 82.7%; in assay [15] it was 93.2%; in assay [16] it was 106%; in assay [17], 91.8%; in assay [18], 122%. Besides, the growth in assay [20] is 108%.

The record behind these values is PubChem BioAssay (NCI).
